Data as given in PubChem BioAssay AID1851 (National Center for Advancing Translational Sciences (NCATS), 2009).
Where “and” joins values, the source holds several entries; their conditions need not be identical. Equal entries are not always repeated. The whole screen tested about 16,000 compounds, of which about 5,100 (32%) were called active. Inconclusive results (about 25%) are left out. This is one part of the list. Values without a mark were called inactive. Calls follow the shape of the dose curve; as a rule, active = well fitted curve in the direction sought with a large enough effect; inconclusive = small, poorly fitted or top-dose-only effect, or effect the other way; inactive = no such curve, though single readings can be large or run the other way.

molecular target: Cytochrome P450 3A4 (Homo sapiens) (UniProt P08684); test: Cytochrome panel assay with activity outcomes; settings: recombinant CYP, pro-luciferin dealkylation, luminescence, p450-cyp3a4; series mostly up to 57.1 µM; activity, negative = inhibition: at the top concentration
Sequence (P08684 whole entry, looked up): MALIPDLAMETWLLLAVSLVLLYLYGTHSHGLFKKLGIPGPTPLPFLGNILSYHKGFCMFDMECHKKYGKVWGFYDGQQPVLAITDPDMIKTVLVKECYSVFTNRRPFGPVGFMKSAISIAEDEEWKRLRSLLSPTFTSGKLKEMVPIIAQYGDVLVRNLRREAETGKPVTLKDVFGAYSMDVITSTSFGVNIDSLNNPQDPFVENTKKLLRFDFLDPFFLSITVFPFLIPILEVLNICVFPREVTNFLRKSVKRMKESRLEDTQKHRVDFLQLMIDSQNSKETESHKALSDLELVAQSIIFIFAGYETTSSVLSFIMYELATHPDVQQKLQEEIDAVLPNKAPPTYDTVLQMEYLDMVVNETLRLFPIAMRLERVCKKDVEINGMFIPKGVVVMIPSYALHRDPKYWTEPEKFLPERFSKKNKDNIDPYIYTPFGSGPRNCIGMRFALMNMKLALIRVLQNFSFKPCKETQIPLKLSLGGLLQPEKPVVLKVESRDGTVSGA
% is scaled to controls: 0 for no effect and ±100 for the full control effect.

Row | SMILES | activity, negative = inhibition | AC50
1 | O=C(CN1C(=O)NC2(CCCCCC2)C1=O)N1CCN(S(=O)(=O)c2ccc(Cl)cc2)CC1 | – | 6.31 µM (active)
2 | COc1ccc(Nc2ncc(C(=O)N3CCN(c4ccc(F)cc4)CC3)c3ccccc23)cc1 | -5.25% [at 2.29 µM] | –
3 | O=C(OCC#CCSc1nnc(-c2cccc3ccccc23)o1)c1ccco1 | – | 7.94 µM (active)
4 | CC(=O)NNc1cccc(Cl)n1 | 8.92% | –
5 | CCCCC1CC(/C(C)=N/NC(N)=O)OC1=O (stereo unspecified) | 8.73% | –
6 | COc1cccc(-c2nccc(N(C)Cc3ccco3)n2)c1 | – | 20 µM (active)
7 | N#CC(=C(/N)Sc1ccccc1N)/C(C#N)=C(/N)Sc1ccccc1N | – | 316 nM (active) and 3.16 µM (active)
8 | O=C(O)[C@@H]1[C@@H](C(=O)Nc2ccccc2)[C@@H]2C=C[C@@H]1O2 | -5.39% [at 11.4 µM] | –
9 | Cn1c(SCC(=O)N2CCN(S(=O)(=O)c3ccccc3)CC2)nc2ccccc21 | – | 12.6 µM (active)
10 | O=C(O)C[n+]1ccccc1 | -14.8% [at 11.4 µM] | –
11 | Cc1ccc(C(=O)C(OC(=O)CNS(=O)(=O)c2ccccc2)c2ccccc2)cc1 (stereo unspecified) | – | 14.1 µM (active)
12 | N#Cc1c(-c2cccs2)nc(SCC(=O)c2cccs2)[nH]c1=O | -3.29% [at 2.29 µM] | –
13 | O=S(=O)(c1ccccc1)N1CCC2(CC1)CN(Cc1nccs1)C2 | 22.3% | –
14 | O=S(=O)(/N=C(\Sc1ccccc1)c1ccccc1)c1ccc(Cl)cc1 | -0.323% | –
15 | COCCn1c(=O)c(C)nc2cncnc21 | – | 12.6 µM (active)
16 | COc1ccccc1CN1CC[C@@]2(CCCN(C(=O)c3cccn3C)C2)C1 | – | 12.6 µM (active)
17 | CCS(=O)(=O)N1CCC(C(=O)NCCCN2CCN(c3ccccc3F)CC2)CC1 | -9.39% | –
18 | Cc1ccc2nc(NC(=O)CSc3nc4c(c(=O)n3C)SC(C)C4)sc2c1 (stereo unspecified) | 16.7% | –
19 | COc1ccc(Nc2ncnc3sc(-c4ccccc4)cc23)cc1 | – | 11.2 µM (active)
20 | C[C@@H](c1ccccc1)N1C(=O)[C@H]2[C@H]3[C@H](O)[C@H](O)C/C(=N/OC[C@@H](O)COCc4ccco4)[C@H]3CC[C@@H]2C1=O | – | 3.98 µM (active)
21 | CC(C)CNC(=O)c1ccc(COc2ccc(Cl)cc2Cl)o1 | – | 20 µM (active)

Row | SMILES | activity, negative = inhibition | AC50
22 | COCCn1c(=O)c(-c2ccccc2)nc2cnc(Nc3ccccc3)nc21 | – | 12.6 µM (active)
23 | COc1ccccc1-c1cc(-n2ccnc2)ncn1 | – | 0.316 µM (active)
24 | CC(C)OC(=O)C1=C2SCC(=O)N2C(N)=C(C#N)C1 | -16.2% [at 11.4 µM] | –
25 | OCCCSCCO | -9.23% [at 11.4 µM] | –
26 | CS(=O)(=O)c1ccc([C@H](O)[C@H](CO)NC(=O)C(Cl)Cl)cc1 | -5.21% [at 25.6 µM] | –
27 | Cc1ccc(NC(=S)NC(=O)c2c(-c3ccccc3Cl)noc2C)cc1 | – | 14.1 µM (active)
28 | CC(=O)NCCNc1nc(-c2ccc3c(c2)OCO3)nc2ccccc12 | – | 3.98 µM (active)
29 | CCc1c(C)c2c(C)[nH]nc2oc1=O | -8.51% | –
30 | COCCCNC(=O)C(=O)N/N=C/c1ccc(OCC(=O)Nc2cccc(Cl)c2C)c(OC)c1 | 7.9% [at 2.29 µM] | –
31 | COc1ccc([C@@H](C)c2cc3c(cc2O)OCO3)cc1 | – | 2.51 µM (active)
32 | CC(C)[C@H](N)c1nnc(SC/C=C/c2ccccc2)o1 | – | 1.26 µM (active)
33 | CC1(C)OC(=O)N(Cc2ccco2)C1(C)O (stereo unspecified) | -11.6% | –
34 | Cc1nnc(N(C)C(=O)c2ccccn2)s1 | -5.58% | –
35 | COc1cccc(CNCCNC(=O)c2nonc2N)c1 | 3.2% | –
36 | Cc1cc(C)cc(-n2nnnc2SCC(=O)Nc2nc(-c3ccc(F)cc3)cs2)c1 | – | 1.58 µM (active)
37 | COc1ccc(CNc2cc(-c3ccccc3OC)ncn2)c(OC)c1 | – | 6.31 µM (active)
38 | CCOC(=O)N1CCC(NC(=O)C2CCN(S(=O)(=O)N3CCCC3)CC2)CC1 | -7.25% | –
39 | COc1ccc2[nH]cc(CCNc3ncnc4ccc(-c5cccc(C#N)c5)cc34)c2c1 | – | 2.51 µM (active)
40 | c1ccc(CNc2ncncc2-c2ccoc2)cc1 | – | 2 µM (active)
41 | CCn1ccc(C(=O)NC2=C(C#N)CCC2)n1 | -14.8% | –
42 | CC(C)Oc1ccc(N2CC(C(=O)OCC(=O)NCc3ccccc3)CC2=O)cc1 (stereo unspecified) | 1.29% [at 2.29 µM] | –

Row | SMILES | activity, negative = inhibition | AC50
43 | CC(C)(C=O)Cc1cc(C(C)(C)C)c(O)c(C(C)(C)C)c1 | – | 12.6 µM (active)
44 | O=C(Cc1ccccc1[N+](=O)[O-])NCCSCc1c(F)cccc1Cl | – | 14.1 µM (active)
45 | NC(N)=NC(N)=Nc1ccccc1 (tested in a mixture with another compound) | -12.3% [at 11.4 µM] | –
46 | CN(C)CC(O)COc1cccc(OCC(O)CN(C)C)c1 (stereo unspecified) | -0.983% | –
47 | CCc1ccccc1NC(=O)C1C(c2ccccc2)C1(Cl)Cl (stereo unspecified) | – | 15.8 µM (active)
48 | CC(C)CNc1nc(N)[nH]c(=O)c1NC=O | -1.52% [at 11.4 µM] | –
49 | COc1cc(-c2nnc(COC(=O)c3c4c(nc5ccccc35)CCCC4)o2)cc(OC)c1OC | – | 4.47 µM (active)
50 | O=S1(=O)N[C@H]2CC[C@@H]3NS(=O)(=O)N[C@H]4CC[C@H](N1)N4S(=O)(=O)N23 | 5.02% [at 11.4 µM] | –
51 | Cc1cc(N)n(-c2ccccc2)n1 | -14.7% | –
52 | COc1ccc([C@@H](Nc2ncccn2)c2cc3c(cc2O)OCO3)cc1 | – | 2.51 µM (active)
53 | C/C(=N\OC(=O)c1ccccc1)c1cc(-c2ccc(Cl)cc2)no1 | -1.98% | –
54 | COC(=O)[C@H]1C[C@@H]1[C@H](NC(C)=O)c1ccccc1 | -23.7% | –
55 | Cc1c(-n2cc(C(=O)c3cc(Cl)ccc3O)cc(C#N)c2=O)c(=O)n(-c2ccccc2)n1C | -17.2% | –
56 | CCOC(=O)c1cncc(C(=O)O)c1 | 1.77% [at 2.29 µM] | –
57 | CC1CCN(c2ccc(S(=O)(=O)Nc3cc(C(=O)O)cc(C(=O)O)c3)cc2[N+](=O)[O-])CC1 | – | 5.62 µM (active)
58 | O=C1C(Cc2ccccc2)SC(=Nc2ccccc2)N1c1ccccc1 (stereo unspecified) | – | 3.98 µM (active)
59 | CC(C)NC(=O)N1CCCC2(CCN(C(=O)c3cc(C(F)(F)F)cc(C(F)(F)F)c3)CC2)C1 | – | 25.1 µM (active)
60 | CCOc1cc(CNCCO)cc(Br)c1OCc1ccccc1Cl | – | 2 µM (active)
61 | CS(=O)(=O)N1CCC2(CCN(C(=O)Nc3cccc(F)c3)CC2)CC1 | 0.77% | –
